For 36 compounds, outcome results are on record in PubChem BioAssay AID1117283 (Broad Institute, 2014).

Results with a measured potency or affinity are listed apart. The source made the active and inactive calls.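 Rule for the calls: active = fluorescent signal decreased by at least 40%; inconclusive = no clear call, values can overlap the other calls; inactive = the rest, including activity opposite to the expected direction.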

The nature of the assay: inhibition of fibronectin matrix deposition – AH1F cells, Alexa488-fibronectin fluorescence, cherry-pick, set 2, dose response (AID 1117283).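 Note: AH1F fibroblasts given Alexa488-labelled fibronectin at 24 nM final.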 As to conditions: AH1F fibroblasts, overnight; series mostly up to 35 µM.
For `COc1ccc(C)cc1N(CC(=O)Nc1cccc(N(C)S(C)(=O)=O)c1)S(C)(=O)=O`, the compound was called inactive.

For `O=S(=O)(c1ccccc1F)N1CC[C@@H]2[C@H]1c1cc(-c3cccc(F)c3)ccc1N[C@@H]2CO`, the outcome was inactive.

As to `Fc1cnc(N2CCN(c3ccccc3)CC2)nc1N1CCN(c2ccccc2)CC1`, the compound was called inactive.

Take `Cc1ccc(NC(=O)COC(=O)c2cc(Cl)ccc2[N+](=O)[O-])c(C)c1`: the call was inactive.

For `O=C(Nc1ccccc1F)N1C[C@H]2[C@@H](c3ccccc31)[C@H](CO)N2C(=O)C1CC1`, the result was inactive.

On to `C[C@H]1CN([C@@H](C)CO)C(=O)c2cccc(NC(=O)Nc3ccc(C(F)(F)F)cc3)c2O[C@@H]1CN(C)C(=O)Nc1cccc2ccccc12`, for which the result was inactive.

Regarding `COC(=O)C[C@H]1CC[C@@H]2[C@@H](COc3ccc(NC(=O)Cc4cccs4)cc3C(=O)N2C)O1`, the result was inactive.

With `C[C@@H]1CN([C@H](C)CO)C(=O)c2cc(NC(=O)C3CCCCC3)ccc2O[C@@H]1CN(C)Cc1ccc(-c2ccccc2)cc1`, the outcome was inactive.

In the case of `O=C(c1cccnc1)N1C[C@H]2[C@@H](c3ccccc31)[C@@H](CO)N2CC1CCCC1`, the result was inactive.

Regarding `O=S(=O)(c1cccc(F)c1)N1CC[C@@H]2[C@H]1c1cc(-c3cccc(F)c3)ccc1N[C@@H]2CO`, the outcome was inactive.

In the case of `CO[C@H]1CN(C)C(=O)c2cc(NC(=O)Nc3cc(Cl)cc(Cl)c3)ccc2OC[C@@H](C)NC[C@@H]1C`, the outcome was inactive.

Consider `CC(C)(C)[S@](=O)N1Cc2cc(C(=O)NCc3ccccc3F)nc(-c3cccc(-c4cncnc4)c3)c2[C@@H]1CCO`, for which the call was inactive.

As to `CO[C@H]1CN(C)C(=O)c2cc(NC(=O)Nc3ccc(C(F)(F)F)cc3)ccc2OC[C@H](C)NC[C@H]1C`, the outcome was inactive.

In the case of `CO[C@H]1CN(C)C(=O)c2cc(NC(=O)Nc3ccc(Cl)c(Cl)c3)ccc2OC[C@H](C)NC[C@@H]1C`, the outcome was inactive.

As for `C[C@H](CO)N1C[C@H](C)[C@@H](CN(C)Cc2ccc(-c3ccccc3)cc2)Oc2ccc(NC(=O)C3CCCCC3)cc2C1=O`, the compound was called inactive.

In the case of `N#C[C@@H]1[C@H](c2ccccc2C2=CCCCC2)[C@@H](CO)N1S(=O)(=O)c1ccccc1`, the compound was called inactive.

With `C[C@H](CO)N1C[C@H](C)[C@@H](CN(C)Cc2ccccc2)Oc2ncc(-c3ccccc3)cc2C1=O`, the result was inactive.

For `N#C[C@H]1[C@@H](c2ccccc2C2=CCCCC2)[C@H](CO)N1S(=O)(=O)c1ccccc1`, the compound was called inactive.

In the case of `CO[C@H]1CN(C)C(=O)c2cc(NC(=O)Nc3ccc(Cl)c(Cl)c3)ccc2OC[C@@H](C)NC[C@@H]1C`, the result was inactive.

On to `Cc1cc(C)n2ncc(C(=O)NCc3ccc(Cl)cc3)c2n1`, for which the result was inactive.

Consider `CCCCOc1ccc(C(C)NC(=O)C2CCCN(S(=O)(=O)CCC)C2)cc1` (stereo unspecified), for which the compound was classed as inactive.

As for `Cc1ccc(O)c(-c2cc(-c3cccc(Br)c3)n[nH]2)c1`, the call was inactive.

For the compound `COC(=O)C[C@H]1CC[C@H]2[C@@H](COc3ccc(NC(=O)Cc4cccs4)cc3C(=O)N2C)O1`, the compound was classed as inactive.

On to `Cc1oc2ccc(O)cc2c1C(=O)c1ccc(Br)cc1`, for which the compound was called inactive.

In the case of `COc1cccc(CN2CCN(C(=O)c3ccc(-c4ccccc4)cc3)CC2)c1OC`, the outcome was inactive.

In the case of `CSc1ccccc1C(=O)C1CCCN(C(=O)CCc2cccnc2)C1` (stereo unspecified), the result was inactive.

Regarding `Cc1cc(C)c(S(=O)(=O)Nn2cnnc2)c(C)c1`, the compound was classed as inactive.

Turning to `C[C@H](CO)N1C[C@H](C)[C@H](CN(C)C)Oc2cc(C#C[C@@H](C)O)ccc2S1(=O)=O`, the result was inactive.

`C[C@H]1CN([C@@H](C)CO)C(=O)c2cc(-c3ccccc3)cnc2O[C@@H]1CN(C)Cc1ccccc1`: the compound was classed as inactive.

In the case of `O=C(CCNS(=O)(=O)c1cccc2nonc12)NC1CCCc2ccccc21` (stereo unspecified), the compound was called inactive.

Consider `COc1ccc(CCNC(=O)C2CCN(Cc3nc(-c4ccccc4F)oc3C)CC2)cc1OC`, for which the compound was classed as inactive.

On to `CO[C@H]1CN(C)C(=O)c2ccc(NC(=O)c3ccc(-c4ccccc4)cc3)cc2OC[C@H](C)NC[C@@H]1C`, for which the call was inactive.

As to `CO[C@@H]1CN(C)C(=O)c2cc(NC(=O)Nc3ccc(Cl)c(Cl)c3)ccc2OC[C@H](C)NC[C@H]1C`, the compound was called inactive.

For the compound `CC1(C)Cc2c(C#N)c(SCC(=O)c3ccccc3)nc(N3CCOCC3)c2CS1`, the compound was called inactive.

For the compound `CCN(Cc1ccncc1)C(=O)c1ccc2c(c1)S(=O)(=O)c1ccccc1C2=O`, the compound was called inactive.

For the compound `COc1ccccc1CC(=O)OC(C)C(=O)Nc1ccc(S(=O)(=O)N2CCCCC2)cc1` (stereo unspecified), the result was inactive.
